Compounds with a hit are over-represented: about 2.4% of the library has one in this group of screens.
Pol kappa inh-1 – blocks human DNA polymerase kappa activity | Potency, µM (highest dose often 107 µM), for the others: at the top dose activity, negative = inhibition, usual class: inhibitors | Q9UBT6 | 400,000 tested, 0.53% active | AID 588579 | purified Pol kappa, fluorescent DNA synthesis assay, 10 min; also: potency is read from the fitted curve at half-maximal effect; % is scaled to controls: 0 for no effect and ±100 for the full control effect
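Kinetic fluorescence screen: compound preincubated 15 min RT with 10 nM enzyme; 50 nM substrate (final) initiates; reads at 0/10 min.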
Pol iota inh – blocks human DNA polymerase iota activity. Q9UNA4. Pol iota fluorescent replication assay, 10 min. Potency, µM (titrated, usually from 115 µM), for the others: top-dose activity, negative = inhibition, actives largely listed as inhibitors. 390,000 tested, 1% active. AID 588590; also: potency is read from the fitted curve at half-maximal effect
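Fluorescent replication assay read twice, at 0 min and 10 min after adding 50 nM (final) substrate. Enzyme (10 nM) and compounds were first incubated 15 min at room temperature; enzyme-free buffer wells were negative controls.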
WRN inhibitor – inhibitors of human WRN helicase | WRN helicase unwinding, fluorescent forked duplex, kinetic | AID 651768 | 360,000 tested, 0.46% active | Q14191 | Potency, µM (top dose mostly 114 µM), for inactives: at the highest dose activity change, negative = inhibition, usual class: inhibitors; also: potency is read from the fitted curve at half-maximal effect; % is scaled to controls: 0 for no effect and ±100 for the full control effect; nearly all actives have a fitted effect of over 55% in size
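Enzyme (20 nM final) and test compound sit together 15 min at room temperature before substrate addition. Substrate is a single-forked duplex oligonucleotide (100 nM) labelled with fluorophore and quencher, with 2 mM ATP; helicase unwinding raises red fluorescence, read kinetically.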
Pol eta inh-1 – DNA polymerase eta (human) inhibition | Q9Y253 | 390,000 tested, 1.2% active | AID 588591 | recombinant Pol eta, fluorescent DNA replication assay | Potency, µM (titrated, usually from 114 µM), without a hit: at the highest dose activity change, negative = inhibition, hits mostly inhibitors; also: potency is read from the fitted curve at half-maximal effect; % is scaled to controls: 0 for no effect and ±100 for the full control effect
Target sequence (Q9Y253 whole entry, looked up): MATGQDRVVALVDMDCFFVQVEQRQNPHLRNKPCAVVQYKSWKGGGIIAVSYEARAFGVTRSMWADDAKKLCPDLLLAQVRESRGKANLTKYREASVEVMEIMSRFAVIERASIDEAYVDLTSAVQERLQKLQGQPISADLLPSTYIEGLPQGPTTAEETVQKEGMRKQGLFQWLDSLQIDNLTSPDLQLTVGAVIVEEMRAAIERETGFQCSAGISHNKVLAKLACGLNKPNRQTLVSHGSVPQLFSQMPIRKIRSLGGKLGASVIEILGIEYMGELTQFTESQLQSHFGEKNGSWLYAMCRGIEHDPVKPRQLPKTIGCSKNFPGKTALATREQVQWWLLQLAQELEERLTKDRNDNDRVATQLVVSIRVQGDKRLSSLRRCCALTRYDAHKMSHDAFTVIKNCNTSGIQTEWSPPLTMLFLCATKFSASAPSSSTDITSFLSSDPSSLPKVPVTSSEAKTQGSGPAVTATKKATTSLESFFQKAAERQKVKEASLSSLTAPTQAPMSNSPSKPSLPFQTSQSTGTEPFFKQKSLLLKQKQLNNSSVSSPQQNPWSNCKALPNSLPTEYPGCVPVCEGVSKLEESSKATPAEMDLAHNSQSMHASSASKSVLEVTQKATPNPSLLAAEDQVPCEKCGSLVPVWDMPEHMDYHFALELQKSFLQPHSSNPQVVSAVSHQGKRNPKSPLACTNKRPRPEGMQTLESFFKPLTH
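Pol eta at 10 nM preincubated with compounds 15 min at room temperature; reaction started with fluorescent substrate (50 nM final) and read kinetically at 0 and 10 min.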
Pol beta inh – DNA polymerase beta (human) inhibition; Pol beta primer extension/strand displacement, fluorescence kinetic; AID 485314; 340,000 tested, 1.3% active; Potency, µM (doses to about 114 µM), for inactives: top-dose activity change, negative = inhibition, actives largely listed as inhibitors; also: potency is read from the fitted curve at half-maximal effect; % is scaled to controls: 0 for no effect and ±100 for the full control effect
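Enzyme-only controls used 10 nM Pol beta; buffer lacking enzyme served as negative control. Compound preincubated 15 min, then 50 nM substrate added; 0 and 10 min reads at room temperature.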
FEN1 inhibitor – inhibitors of human flap endonuclease 1; AID 588795; Potency, µM (highest dose often 114 µM), for inactives: at the top dose activity change, negative = inhibition, actives largely listed as inhibitors; Recombinant FEN1 flap cleavage, fluorescence, 15 min; P39748; 390,000 tested, 0.35% active; also: potency is read from the fitted curve at half-maximal effect; % is scaled to controls: 0 for no effect and ±100 for the full control effect; nearly all actives have a fitted effect of over 65% in size
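Compounds are tested as a concentration series against 10 nM FEN1; after a 15 min room-temperature preincubation, 50 nM substrate starts cleavage, with plate reads at 0 and 15 min. Normalized responses are fitted by a Hill equation.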
GALK confirm – confirmation of human galactokinase (GALK) inhibitors | Potency, µM (top dose mostly 115 µM), for the others: at the highest dose activity, negative = inhibition, most hits filed as inhibitors | 150 tested, 70% active | purified GALK, Kinase-Glo ATP depletion luminescence | shares compounds with Pol eta inh-1
GALK redox cs – redox cycling activity in phenol red-HRP assay | 150 tested, 40% active | Potency, µM (highest dose often 115 µM), for the others: at the highest dose activity change, negative = H2O2 signal, hits mostly inhibitors | Phenol red-HRP H2O2 redox cycling, absorbance 600 nm | AID 2035 | shares compounds with Pol eta inh-1
HEK293 viability – reduces HEK-293 cell viability in GALK counter-screen; shares compounds with Pol eta inh-1; HEK-293 viability, ATP luminescence (CellTiter-Glo), 24/48 h; 170 tested, 10% active; AID 2547; Potency, µM (top dose mostly 46.1 µM), for inactives: top-dose activity change, negative = cytotoxicity, hits mostly inhibitors; also: potency is read from the fitted curve at half-maximal effect; % is scaled to controls: 0 for no effect and ±100 for the full control effect
Pol kappa inh-2 – Pol kappa (human) inhibition, cherry-pick confirmation. purified Pol-kappa, fluorescent strand-displacement substrate. 920 tested, 76% active. shares compounds with Pol eta inh-1. Potency, µM, usual class: inhibitors. AID 720501; also: potency is read from the fitted curve at half-maximal effect
Pol eta inh-2 – Pol eta (human) inhibition, cherry-pick confirmation; Potency, µM, most hits filed as inhibitors; 2,600 tested, 64% active; shares compounds with Pol eta inh-1; Pol eta primer extension, TAMRA/BHQ fluorescence, 10 min; also: potency is read from the fitted curve at half-maximal effect
Starred values were filed as active, the others as inactive; ? = inconclusive; · = no result given; [ ] = dose if it differs, or a comment. Calls follow the shape of the dose curve; as a rule, active = well fitted curve in the direction sought with a large enough effect; inconclusive = small, poorly fitted or top-dose-only effect, or another doubt; inactive = no such curve, though single readings can be large; an effect the other way counts as inactive or inconclusive.

SMILES	Pol kappa inh-1	Pol iota inh	WRN inhibitor	Pol eta inh-1	Pol beta inh	FEN1 inhibitor	Pol eta inh-2	others
Cc1csc(NC(=O)c2cc(C)nc3ccccc23)n1	-9%	58%	2%	-8%	17%	-7%	·
N=C1/C(=C\c2ccc(OC(=O)c3ccc(F)cc3)cc2)C(=O)N=C2SC(N3CCCC3)=NN12	-27%	-12%	-10%[11.6 µM]	56µM*	-1%	10%	·	Pol kappa inh-2=67*
O=C(NCCc1ccccc1)c1ccc(=O)oc1	-10%	8%	15%	-5%	19%	-2%	·
COc1ccc2nc(N3C(=O)/C(=C/c4ccccc4)NC3=S)sc2c1	-2%	-11%	-29%	32µM*	?	-16%	·	Pol kappa inh-2=?
CCNc1ncc2nc(-c3ccc(F)cc3)c(=O)n(Cc3ccc(F)cc3)c2n1	-4%[60.1 µM]	·	·	·	·	·	·
Cc1ccc(C)c(-n2cc(-c3ccccc3)nc2SCC(=O)Nc2ccccc2)c1	-7%[60.1 µM]	18%	·	-12%	0%	-2%	·
Nc1[nH]nc2nc3ccccc3cc12	-6%	27%	-4%	-17%	6%	-10%	·
O=c1c(-c2ccc(O)cc2)coc2cc(O[C@@H]3O[C@H](CO)[C@@H](O)[C@H](O)[C@H]3O)cc(O)c12	9%[60.1 µM]	·	·	·	·	·	·
Oc1ccc(/C=N/n2c(COc3ccccc3)n[nH]c2=S)cc1O	20µM*	6.3µM*	?	?	6.3µM*	3%	17*
CCN1C(C)=C(C(=O)OC(C)C)C(c2ccccc2Cl)C(C(=O)O)=C1C(=O)O (stereo not drawn)	18%[60.1 µM]	·	·	·	·	·	·
COc1cccc2cc(C(=O)C3=C(O)C(=O)N(CCN4CCOCC4)C3c3cccc(Cl)c3)oc12 (stereo not drawn)	-14%	-21%	-11%[11.6 µM]	28µM*	3%	-3%	17*
Cc1cccc(C(=O)Nc2ccc(C(=O)N/N=C/c3cccnc3)cc2)c1	-8%	37%	0%	-14%	18%	7%	·
Cc1cc[n+](-c2[nH]c(=O)sc2/C=N/N=C(\[O-])c2ccncc2)cc1C	-5%	1%	2%	0%	4%	?	·
O=c1cc(-c2cccc(F)c2)[nH]c2cc(F)ccc12	-9%	·	·	·	·	·	·
CC1(C)CC(=O)C2=C(C1)NC(Nc1nc3ccccc3o1)=NC2c1cccc(F)c1 (stereo not drawn)	-23%	36%	·	·	·	8%	·	HEK293 viability=-3%
N#Cc1cccc(-c2nc3cnc(Oc4cccc(Cl)c4)nc3n(C3CC3)c2=O)c1	-5%[60.1 µM]	·	·	·	·	·	·
CCOc1ccc(NS(=O)(=O)c2ccc3[nH]cc(C(=O)N(C)Cc4ccccc4)c(=O)c3c2)cc1	-17%[60.1 µM]	?	·	-3%	5%	-1%	·
O=C(O)c1cccc(-n2cccc2C=C2C(=O)c3ccccc3C2=O)c1	-43%	?	?	16µM*	?	50µM*	76*
COc1ccc(N2CC(C(=O)Nc3nnc(SCCC4OCCO4)s3)CC2=O)cc1 (stereo not drawn)	-29%	-14%	-3%	35µM*	14µM*	-22%	?
CCOC(=O)C1CCCN(C(=O)Cn2ncc3c(C)n(Cc4ccccc4Cl)c(C)c3c2=O)C1 (stereo not drawn)	-17%	19%	·	-15%	0%	4%	·
CC1(C)CC(=O)C2=C(C1)NC(Nc1nc3ccccc3o1)=NC2c1cccnc1 (stereo not drawn)	-21%	18%	·	·	·	2%	·	HEK293 viability=9%
O=C1/C(=C/c2ccco2)CCC1C1CCCC1 (stereo not drawn)	13%	27%	-10%	-14%	2%	-5%	·
O=C(Nc1ccc2nc(-c3cccs3)[nH]c2c1)c1cccs1	-11%	?	-35%	?	3%	-10%	·
COC(=O)Cc1c(C)c2ccc3c(c2oc1=O)CN(Cc1ccc(Cl)cc1)CO3	11%	-28%	·	-7%	29%	5%	·
CC(=O)/C(N=Nc1ccc(C(=O)O)cc1[N+](=O)[O-])=C(\C)O	?	50µM*	4%[11.6 µM]	11µM*	?	-5%	?
SMILES	Pol kappa inh-1	Pol iota inh	WRN inhibitor	Pol eta inh-1	Pol beta inh	FEN1 inhibitor	Pol eta inh-2	others
O=C(Nc1nnc(S(=O)(=O)N2CCCc3ccccc32)s1)c1ccccc1Cl	4%	16%	·	56µM*	4%	0%	·	Pol kappa inh-2=?
CCNC(=O)NC(=O)COc1ccccc1C#N	-4%	-4%	1%	0%	11%	5%	·
COc1ccccc1C(C)NCC(=O)c1c(C)[nH]c2ccccc12 (stereo not drawn)	-18%	20%	·	·	·	1%	·
CCc1cc(-c2oncc2-c2ccc(OC)cc2)c(O)cc1OC	-14%[60.1 µM]	·	·	·	·	·	·
Cc1ccc2c(c1)c1c3n2CCN(C(=O)c2cccc(C(F)(F)F)c2)C3CCC1 (stereo not drawn)	-21%	13%	·	-20%	3%	-23%	·
CC1CCN(S(=O)(=O)c2ccc3c(c2)CCN3C(=O)Nc2ccc(Br)cc2F)CC1	13%	39%	·	·	21%	-1%	·
COc1ccccc1NC(=O)C1=C(C)Nc2ncnn2C1c1ccccn1 (stereo not drawn)	1%	9%	·	-23%	23%	-14%	·
Cc1ccc(-c2nn(-c3ccccc3)cc2/C=C2\SC(=S)N(CC(=O)O)C2=O)cc1	-1%	?	-4%	?	5%	-18%	·	GALK confirm=42µM*;GALK redox cs=6%;HEK293 viability=-1%
